TDP1 inh = qHTS Assay for Inhibitors of Tyrosyl-DNA Phosphodiesterase (TDP1); Tyrosyl-DNA phosphodiesterase 1 (Homo sapiens), Q9NUW8; recombinant TDP1, AlphaScreen DNA substrate cleavage; Potency, µM (doses to about 130 µM), actives largely listed as inhibitors; actives 0.28% (n = 350,000); further: nearly all actives have a fitted effect of over 40% in size
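Signal: AlphaScreen proximity between streptavidin donor and anti-FITC acceptor beads on intact substrate. Reaction: Tdp1 1 nM, substrate 15 nM final, 5 min RT after 15 min compound preincubation.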
RECQ1 inh-1 = qHTS Assay for Inhibitors of RecQ-Like Dna Helicase 1 (RECQ1). ATP-dependent DNA helicase Q1 (Homo sapiens), P46063. RECQ1 DNA unwinding, red fluorescence kinetic read. Potency, µM (highest dose often 57.3 µM), hits mostly inhibitors. actives 0.54% (n = 240,000). AID 2549, 2010; further: nearly all actives have a fitted effect of over 30% in size
Target sequence (P46063 whole entry, looked up): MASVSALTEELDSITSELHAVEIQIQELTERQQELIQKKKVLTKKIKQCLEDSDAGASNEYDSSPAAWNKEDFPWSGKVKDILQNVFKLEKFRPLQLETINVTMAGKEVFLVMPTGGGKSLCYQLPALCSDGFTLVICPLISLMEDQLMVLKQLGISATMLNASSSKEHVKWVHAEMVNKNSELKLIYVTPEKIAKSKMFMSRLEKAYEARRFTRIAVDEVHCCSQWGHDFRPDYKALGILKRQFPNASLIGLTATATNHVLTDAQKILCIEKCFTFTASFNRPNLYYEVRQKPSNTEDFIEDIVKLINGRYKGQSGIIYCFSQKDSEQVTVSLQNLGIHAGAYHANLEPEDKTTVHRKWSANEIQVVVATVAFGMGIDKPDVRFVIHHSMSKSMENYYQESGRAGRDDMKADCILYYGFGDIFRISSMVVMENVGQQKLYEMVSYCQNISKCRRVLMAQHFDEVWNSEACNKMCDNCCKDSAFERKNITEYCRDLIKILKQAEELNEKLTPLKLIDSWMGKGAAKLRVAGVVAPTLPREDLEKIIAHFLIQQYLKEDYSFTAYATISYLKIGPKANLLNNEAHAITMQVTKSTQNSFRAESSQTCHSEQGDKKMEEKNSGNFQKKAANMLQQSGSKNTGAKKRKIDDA
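50 nM RECQ1T1 preincubated 15 min with compound in Tris pH 8.0 buffer with MgCl2, DTT, Tween-20 and 2.5 ug/ml poly(dI-dC); started with 200 nM TAMRA/BHQ-2 forked duplex and 2 mM ATP. Unwinding read as fluorescence (525/598 nm), two reads 2 h apart.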
RGS4 inhibitor = Inhibitors of Regulator of G Protein Signaling (RGS) 4: qHTS. Regulator of G-protein signaling 4 (Homo sapiens), P49798. Transcreener GDP fluorescence polarization, RGS4-accelerated GTP hydrolysis. Potency, µM (top dose mostly 114 µM), most hits filed as inhibitors. actives 0.039% (n = 390,000); further: nearly all actives have a fitted effect of over 75% in size
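MLSMR compounds (23 nl, pin-transferred) preincubated 10 min at room temperature with a 500nM (2x) first reagent, then RGS4 at 900nM (2x) plus Transcreener GDP mix added; fluorescence polarization (620/688 nm) read before and after 90 min at 30 °C.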
GCN5L2 inh = qHTS Assay for Inhibitors of GCN5L2 | Potency, µM (top dose mostly 58.9 µM), actives largely listed as inhibitors | AID 504327, 2011 | GCN5L2 HAT assay, ThioGlo1 CoA-SH fluorescence | Histone acetyltransferase KAT2A (Homo sapiens), Q92830 | actives 0.21% (n = 390,000)
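Fluorescence readout, Ex340nm/Em540nm: ThioGlo1 (50uM final) reacts with free CoA thiol released as 20nM GCN5L2 acetylates H3(1-25) peptide (75uM) using acetyl-CoA (70uM). Compound and enzyme sat 15 min beforehand; 20 min room-temperature reaction.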
BLM helicase inh = qHTS Assay for Inhibitors of Bloom's syndrome helicase (BLM). recombinant BLM DNA unwinding, fluorescence dequenching. Potency, µM (highest dose often 56.1 µM), usual class: inhibitors. actives 0.2% (n = 350,000). RecQ-like DNA helicase BLM (Homo sapiens), P54132; further: nearly all actives have a fitted effect of over 35% in size
APEX1 inh = qHTS Assay for Inhibitors of the Human Apurinic/apyrimidinic Endonuclease 1 (APE1) | Potency, µM (top dose mostly 65.8 µM), actives largely listed as inhibitors | AID 2517, 2012 | recombinant APE1, TAMRA/BHQ-2 abasic DNA cleavage fluorescence | DNA repair nuclease/redox regulator APEX1 (Homo sapiens), P27695 | actives 0.35% (n = 350,000); further: nearly all actives have a fitted effect of over 55% in size
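Endonuclease cleavage of a quenched abasic-site DNA duplex (50 nM) by APE1 (0.75 nM) was tracked by TAMRA dequenching. Compounds were preincubated with enzyme 15 min at room temperature; data normalized to buffer-only and DMSO wells plus NSC13755 control.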
RECQ1 conf = Confirmation qHTS Assay for Inhibitors of RecQ-Like Dna Helicase 1 (RECQ1); RECQ1 helicase DNA unwinding, fluorescence; Potency, µM (highest dose often 229 µM), usual class: inhibitors; AID 2708, 2010; actives 28% (n = 610); shares compounds with RECQ1 inh-1; further: nearly all actives have a fitted effect of over 45% in size
RECQ1 ADP FP = Counterscreen for RECQ1 Inhibitors: ADP Fluorescence Polarization Displacement Assay; ADP fluorescence polarization displacement counterscreen; shares compounds with RECQ1 inh-1; Potency, µM (top dose mostly 228 µM), most hits filed as inhibitors; actives 27% (n = 530); AID 2711, 2010; further: nearly all actives have a fitted effect of over 45% in size
RECQ1 inh-2 = Confirmation qHTS Assay for Inhibitors of RecQ-Like Dna Helicase 1 (RECQ1) - Round 2 Cherry Picks; Potency, µM (top dose mostly 119 µM), usual class: inhibitors; shares compounds with RECQ1 inh-1; actives 15% (n = 1,100); recombinant RECQ1 DNA unwinding, red fluorescence; further: nearly all actives have a fitted effect of over 50% in size
Large screens that a line does not name were inactive (follow-up assays come after a bar, where shown). In the library only some 0.87% were active in any assay of this set; here they are far more common. The call rests on the fitted dose curve; in most records, active means well fitted curve in the direction sought with a large enough effect; inconclusive means small, poorly fitted or top-dose-only effect, or another doubt; inactive means no such curve, though single readings can be large; an effect the other way counts as inactive or inconclusive.

COc1ccc2c(c1)Cc1sc(NC(=O)c3cccs3)nc1-2	RECQ1 inh-1 inconclusive | RECQ1 inh-2 inactive
O=C(c1cc(-c2ccco2)on1)N1CCCc2ccccc21	RECQ1 inh-1 40µM | RECQ1 inh-2 inconclusive
COc1cc(OC)c2c(c1C(CCN1CCN(c3ccccc3)CC1)c1ccc(N(C)C)cc1)OC(=O)CC2c1ccc(N(C)C)cc1 (stereo not drawn)	none (no result: GCN5L2 inh)
COc1ccccc1C1CC(=O)Oc2cc3c(cc21)OCO3 (stereo not drawn)	RECQ1 inh-1 35µM, GCN5L2 inh 28µM, APEX1 inh 32µM (no result: TDP1 inh, RGS4 inhibitor) | RECQ1 inh-2 28µM
C[C@H](NC(=O)c1nc[nH]c1C(=O)N[C@@H](Cc1ccccc1)C(=O)OCc1ccccc1)c1ccccc1	RECQ1 inh-1 40µM | RECQ1 inh-2 inactive
CCCCNC(=O)C(CC)n1c(SCc2cccc(F)c2)nc2ccncc21 (stereo not drawn)	none (no result: RECQ1 inh-1, GCN5L2 inh, BLM helicase inh, APEX1 inh)
CO/N=C(/C(=O)N[C@@H]1C(=O)N2C(C(=O)O)=C(CSC(=O)c3ccco3)CSC12)c1csc(N)n1 (stereo partly drawn)	none (no result: TDP1 inh, RECQ1 inh-1, RGS4 inhibitor, APEX1 inh)
Oc1ccc(/C=N/N2CCCCC2)c(O)c1O	none (no result: TDP1 inh, RECQ1 inh-1)
O=C1CC(c2ccccc2)CC2=C1C1(CCCCC1)N=C(Nc1nc3ccccc3o1)N2 (stereo not drawn)	none (no result: RECQ1 inh-1, RGS4 inhibitor, GCN5L2 inh, BLM helicase inh, APEX1 inh)
COc1ccc(CCn2c(N)c(C(=O)NCc3ccco3)c3nc4ccccc4nc32)cc1OC	RECQ1 inh-1 inconclusive, GCN5L2 inh inconclusive, APEX1 inh inconclusive | RECQ1 inh-2 inactive
CC(C)C[C@H](NC(=O)c1nc[nH]c1C(=O)NCCCCCNC(=O)OC(C)(C)C)C(=O)OCc1ccccc1	RECQ1 inh-1 inconclusive, APEX1 inh inconclusive | RECQ1 inh-2 inactive
COc1cc(N2CCCC2)c(OC)cc1/C=C(/C#N)c1cccc(F)c1	RECQ1 inh-1 4µM, RGS4 inhibitor inconclusive | RECQ1 conf inconclusive | RECQ1 ADP FP inconclusive
O=C(O)C1C2C=CC(C2)C1C(=O)N1CCc2ccccc21 (stereo not drawn)	none
CCOc1cccc(OCCOc2ccccc2[N+](=O)[O-])c1	RECQ1 inh-1 inconclusive | RECQ1 inh-2 inactive
O=C(Cc1cccc2ccccc12)NN1C(=O)CSC1=S	none
Cc1ccc(NC(=O)CCC(=O)N2Cc3ccccc3Oc3ncccc32)c(C)c1	none (no result: RECQ1 inh-1, APEX1 inh)
COc1cc(-c2oc3ccc(C)cc3c(=O)c2O)cc(OC)c1OC	none (no result: RECQ1 inh-1, APEX1 inh)
CC(C)=C1C(=O)NN(c2ccc(F)c(Cl)c2)C1=O	RECQ1 inh-1 32µM | RECQ1 inh-2 inactive
COc1cccc(C2c3c(ncn(-c4ccccc4OC)c3=N)Oc3ccc4ccccc4c32)c1 (stereo not drawn)	none (no result: RECQ1 inh-1, RGS4 inhibitor, GCN5L2 inh, BLM helicase inh, APEX1 inh)
Cc1nn(C)c(Cl)c1S(=O)(=O)N(Cc1ccco1)c1ncnc2nc[nH]c12	none (no result: RECQ1 inh-1, GCN5L2 inh, BLM helicase inh, APEX1 inh)
CC[C@H](C)[C@H](NC(=O)[C@H](Cc1ccc(O)cc1)NC(=O)[C@H](Cc1cnc[nH]1)NC(=O)[C@H](CCCNC(=N)N)NC(=O)[C@H](CC(C)C)NC(=O)[C@H](C)NC(=O)[C@H](CO)NC(=O)[C@H](Cc1ccc(O)cc1)NC(=O)[C@H](Cc1ccc(O)cc1)NC(=O)[C@H](CCCNC(=N)N)NC(=O)[C@H](C)NC(=O)[C@H](CCSC)NC(=O)[C@H](CC(=O)O)NC(=O)[C@H](CCC(=O)O)NC(=O)[C@H](C)NC(=O)[C@@H]1CCCN1C(=O)[C@H](C)NC(=O)[C@H](CC(=O)O)NC(=O)[C@H](CCC(=O)O)NC(=O)CNC(=O)[C@@H]1CCCN1C(=O)[C@H](CC(N)=O)NC(=O)[C@H](CC(=O)O)NC(=O)[C@@H]1CCCN1C(=O)[C@H](CCCCN)NC(=O)[C@H](CO)NC(=O)[C@@H]1CCCN1C(=O)[C@@H](N)Cc1ccc(O)cc1)C(=O)N[C@@H](CC(N)=O)C(=O)N[C@@H](CC(C)C)C(=O)N[C@H](C(=O)N[C@H](C(=O)N[C@@H](CCCNC(=N)N)C(=O)N[C@@H](CCC(N)=O)C(=O)N[C@@H](CCCNC(=N)N)C(=O)N[C@@H](Cc1ccc(O)cc1)C(N)=O)[C@@H](C)O)[C@@H](C)CC	none (no result: RGS4 inhibitor)
Nn1cnnc1N/N=C\c1ccc(-c2ccccc2[N+](=O)[O-])o1	RECQ1 inh-1 4.5µM | RECQ1 conf inactive
O=C(/C=C/c1ccc(O)c(O)c1)c1ccc(O[C@@H]2O[C@H](CO)[C@@H](O)[C@H](O)[C@H]2O)c(O)c1O	APEX1 inh inconclusive (no result: TDP1 inh, RGS4 inhibitor)
CCCCS(=O)(=O)N1CCc2nc(-c3ccccc3)c3c(c2C1)CO[C@@H](C)C3	none (no result: RGS4 inhibitor, GCN5L2 inh)
O=C1/C(=C/c2ccco2)Oc2c1ccc(O)c2CN1CCCCC1	TDP1 inh inconclusive, RECQ1 inh-1 inconclusive, APEX1 inh inconclusive | RECQ1 inh-2 inactive
Cc1ccc2c(Br)cc(Br)c(O)c2n1	none (no result: RECQ1 inh-1, RGS4 inhibitor, APEX1 inh)
